Results on 11 compounds are retold here after PubChem BioAssay.

Experiment [1] is described as follows: anti-His antibody binders, primary screen, artefact control for SMM control protein annotation, biochemical, small-molecule microarray, 635 nm fluorescence (AID 1128).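 Note: score merges feature fluorescence with signal-to-noise for each printed compound spot.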 The settings on record: anti-His Alexa647 antibody binding, higher = more signal.
In experiment [2] the test system is Human papillomavirus type 1a E7 protein (residues 1-88). Description: HPV1a E7 small-molecule binders, primary screen, biochemical, small-molecule microarray, residues 1-88, 635 nm (AID 1129). The note with it: small-molecule microarray binding, fluorescence 635 nm; higher = more signal.
Experiment [3] deals with Focal adhesion kinase 1 (Homo sapiens) (UniProt Q05397). The experiment is described as follows: small-molecule microarray binders of FAK, primary screen, biochemical, 635/667 nm fluorescence, BSA, DTT (AID 1130).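 Note: composite of spot emission at 667 nm and signal to noise over triplicate slides.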 The note with it: PTK2 binding, 635 nm fluorescence, higher = more signal.
Focal adhesion kinase 1 (Homo sapiens), sequence (Q05397 whole entry, looked up): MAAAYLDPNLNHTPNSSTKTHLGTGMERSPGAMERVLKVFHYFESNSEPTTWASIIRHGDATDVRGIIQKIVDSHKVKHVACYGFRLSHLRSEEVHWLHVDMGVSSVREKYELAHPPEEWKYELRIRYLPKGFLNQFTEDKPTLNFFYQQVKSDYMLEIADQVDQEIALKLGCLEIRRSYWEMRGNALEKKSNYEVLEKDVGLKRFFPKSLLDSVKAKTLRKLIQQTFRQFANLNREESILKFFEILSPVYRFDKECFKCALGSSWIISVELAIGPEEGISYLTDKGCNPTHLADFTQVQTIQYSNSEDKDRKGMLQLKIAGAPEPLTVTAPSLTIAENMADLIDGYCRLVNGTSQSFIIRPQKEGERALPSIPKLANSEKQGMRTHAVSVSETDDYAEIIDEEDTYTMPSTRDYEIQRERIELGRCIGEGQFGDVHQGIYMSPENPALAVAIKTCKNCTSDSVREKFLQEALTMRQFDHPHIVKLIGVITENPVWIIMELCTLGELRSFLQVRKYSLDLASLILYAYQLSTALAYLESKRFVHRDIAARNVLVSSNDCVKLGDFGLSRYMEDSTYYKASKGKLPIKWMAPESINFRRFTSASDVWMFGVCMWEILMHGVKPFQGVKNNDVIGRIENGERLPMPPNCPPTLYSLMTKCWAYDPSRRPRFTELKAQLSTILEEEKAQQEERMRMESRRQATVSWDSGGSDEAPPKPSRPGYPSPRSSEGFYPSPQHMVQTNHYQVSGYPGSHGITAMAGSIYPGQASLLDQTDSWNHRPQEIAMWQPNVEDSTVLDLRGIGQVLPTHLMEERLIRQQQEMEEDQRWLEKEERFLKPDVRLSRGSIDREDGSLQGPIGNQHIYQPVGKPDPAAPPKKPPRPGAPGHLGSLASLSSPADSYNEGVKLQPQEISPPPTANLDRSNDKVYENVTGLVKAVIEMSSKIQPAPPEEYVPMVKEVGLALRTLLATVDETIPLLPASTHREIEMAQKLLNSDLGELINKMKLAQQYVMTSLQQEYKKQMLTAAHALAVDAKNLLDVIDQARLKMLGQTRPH
Experiment [4] concerns Fibrinogen (Alexa647-labelled). The experiment is described as follows: fibrinogen binders on compound microarrays, profiling panel, artefact control for SMM control-protein annotation, biochemical, small-molecule microarray, 635/667 nm fluorescence (AID 1131).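 Note: z-score merges 667 nm fluorescence with per-spot signal-to-noise over triplicate slides.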 The settings on record: fibrinogen-A647 binding fluorescence, higher = more signal.
In experiment [5] the target is Follistatin (Homo sapiens) (UniProt P19883). The experiment is described as follows: follistatin binders on small-molecule microarrays, primary screen, biochemical, small-molecule microarray, 635/667 nm fluorescence (AID 1132). The note with it: FST binding, 635 nm fluorescence, higher = more signal.
Follistatin (Homo sapiens), sequence (P19883 whole entry, looked up): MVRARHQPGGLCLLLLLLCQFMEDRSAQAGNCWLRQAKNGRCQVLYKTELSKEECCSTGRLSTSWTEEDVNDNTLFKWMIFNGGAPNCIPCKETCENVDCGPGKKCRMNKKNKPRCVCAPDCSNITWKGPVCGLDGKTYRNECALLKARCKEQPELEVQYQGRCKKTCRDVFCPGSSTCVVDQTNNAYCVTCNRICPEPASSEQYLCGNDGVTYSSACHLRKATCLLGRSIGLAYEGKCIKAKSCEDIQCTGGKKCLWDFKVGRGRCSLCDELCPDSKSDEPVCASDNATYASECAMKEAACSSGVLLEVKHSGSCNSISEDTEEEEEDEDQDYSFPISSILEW
The target of experiment [6] is Fibroblast growth factor 2 (Homo sapiens) (UniProt P09038). The experiment is described as follows: FGF2 binders on small-molecule microarrays, primary screen, biochemical, small-molecule microarray, 635/667 nm fluorescence (AID 1133). The note with it: small-molecule microarray binding, FGF2, fluorescence 635/667; higher = more signal.
Fibroblast growth factor 2 (Homo sapiens), sequence (P09038 whole entry, looked up): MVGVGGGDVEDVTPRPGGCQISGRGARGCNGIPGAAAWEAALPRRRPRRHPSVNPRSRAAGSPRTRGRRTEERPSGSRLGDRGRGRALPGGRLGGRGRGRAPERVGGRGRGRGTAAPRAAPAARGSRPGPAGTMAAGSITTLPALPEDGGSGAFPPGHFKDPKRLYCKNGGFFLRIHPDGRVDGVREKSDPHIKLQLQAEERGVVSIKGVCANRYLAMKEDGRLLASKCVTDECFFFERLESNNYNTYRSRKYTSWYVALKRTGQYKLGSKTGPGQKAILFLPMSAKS
A short description of experiment [7]: mitochondrial membrane potential change in A549 cells, profiling panel, cell-based, JC-1 fluorescence, basal, 24 h, 100 nL (AID 1138).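 Note: A549 lung adenocarcinoma cells under basal conditions with no added stimulus; test concentration not given here.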 The settings on record: higher = more signal.
For experiment [8], the system named is Lefty1. Description: Lefty1 binders on small-molecule microarrays, primary screen, biochemical, small-molecule microarray, 635/667 nm fluorescence (AID 1139). The note with it: small-molecule microarray binding, fluorescence 635/667; higher = more signal.
The test system of experiment [9] is wheat germ agglutinin (Triticum aestivum), Alexa647-labelled. Description: wheat germ agglutinin binders on compound microarrays, profiling panel, artefact control for SMM control-protein annotation, biochemical, small-molecule microarray, 635/667 nm fluorescence (AID 1140).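 Note: score merges 667 nm feature emission with signal to noise over triplicate slides.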 The note with it: WGA-A647 binding, 635 nm fluorescence, higher = more signal.
The target in experiment [10] is Luciferin 4-monooxygenase (Photinus pyralis) (UniProt P08659). The experiment is described as follows: firefly luciferase enzyme inhibitors, primary screen, biochemical, luminescence, purified enzyme, 2006 set (AID 1141).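 Note: cell-free assay with purified firefly luciferase at 100 ng per well in PBS; test concentration not given here.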 The settings on record: SteadyGlo luminescence, 30 min, higher = more signal, called active from +8 up or from −8 down.
Luciferin 4-monooxygenase (Photinus pyralis), sequence (P08659 whole entry, looked up): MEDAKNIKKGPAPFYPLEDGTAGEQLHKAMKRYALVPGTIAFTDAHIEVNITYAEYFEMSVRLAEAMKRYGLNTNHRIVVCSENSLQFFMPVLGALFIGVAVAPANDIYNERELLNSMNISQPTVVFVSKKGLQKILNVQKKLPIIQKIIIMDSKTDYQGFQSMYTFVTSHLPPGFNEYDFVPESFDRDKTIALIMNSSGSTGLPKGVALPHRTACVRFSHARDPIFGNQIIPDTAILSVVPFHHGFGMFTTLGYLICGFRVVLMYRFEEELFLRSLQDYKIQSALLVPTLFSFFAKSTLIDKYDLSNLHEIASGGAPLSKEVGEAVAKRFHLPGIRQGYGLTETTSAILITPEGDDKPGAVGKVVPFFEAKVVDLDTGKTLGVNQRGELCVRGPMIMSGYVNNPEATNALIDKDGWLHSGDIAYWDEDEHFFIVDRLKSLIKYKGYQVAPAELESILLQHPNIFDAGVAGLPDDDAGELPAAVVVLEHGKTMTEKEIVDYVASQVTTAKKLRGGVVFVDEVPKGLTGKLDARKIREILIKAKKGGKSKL

Activity calls are given as the source filed them.

Regarding `C[C@]1(C(=O)NCC(F)(F)F)c2ccccc2C(=O)N(Cc2ccccc2)[C@H]1c1ccc(CO)cc1`, the composite z-score in experiment [1] is 1.09; in experiment [2], -0.634; in experiment [3], -0.712; in experiment [4] it was -1.32; in experiment [5], -0.684; in experiment [6] it was -1.02. Moreover, the composite z-score in experiment [8] was -1.25; in experiment [9], -0.68. Further, the z-score was -0.0626 in [7] and 0.857 (inactive) in experiment [10].
As to `Cc1c(NC(=O)/C(C#N)=C/c2ccccc2Cl)c(=O)n(-c2ccccc2)n1C`, the composite z-score in experiment [1] was 0.228; in [2], 0.654; in experiment [3] it was -0.0387; in experiment [4], 0.425; in experiment [5], 0.255; in experiment [6], -0.0318. Also, the composite z-score in experiment [8] was -0.0835; in experiment [9], 0.195. Moreover, the z-score is 0.886 in [7] and -0.805 (inactive) in experiment [10].
Take `COCCOC(=O)N1C(=O)[C@@]2(c3cc(C#CCNC(N)=O)ccc31)[C@H](c1ccc(OCCO)cc1)N1[C@H](c3ccccc3)[C@H](c3ccccc3)OC(=O)[C@H]1[C@@H]2C(=O)NC[C@H](O)c1ccccc1`: the composite z-score in experiment [1] is 0.626; in experiment [2], 0.984; in [3], 0.445; in experiment [4], 0.942; in experiment [5] it was 1.37; in experiment [6], 1. In addition, the composite z-score in experiment [8] amounted to 1.16; in [9], 0.768. Also, the z-score is -1.19 in [7] and 0.0945 (inactive) in experiment [10].
With `CC(C)C(CO)N1C(=O)[C@@H]2[C@H]3C(=O)OCC=C[C@H]3OC23C=CCN(C(C)(C)C)C(=O)[C@@H]13` (stereo not given in full), the composite z-score was -0.54 in experiment [1]; -1.09 in [2]; -0.513 in [3]; -0.0751 in experiment [4]; 0.277 in [5]; -0.405 in experiment [6]. In addition, the composite z-score in experiment [8] is 0.503; in experiment [9], -0.0676. Further, the z-score in experiment [7] was -1.76; in experiment [10], -0.159 (inactive).
As to `CC(C)C[C@@H]1NC(=O)CNC(=O)[C@@]23C(=O)N[C@@H](Cc4ccccc4)C2[C@H](C)[C@@]2(C)O[C@H]2C3/C=C/C/C=C\CNC1=O` (stereo not given in full), the composite z-score in experiment [1] was 0.678; in experiment [2], 0.331; in experiment [3] it was -0.183; in experiment [4] it was 0.949; in experiment [5], 1.08; in experiment [6], 0.759. The composite z-score is 1.07 in experiment [8] and -0.0197 in [9]. In addition, the z-score was 0.036 in experiment [7] and -0.14 (inactive) in [10].
Consider `CC(=O)NCCCC[C@@H]1NC(=O)[C@@H]2C[C@H](C(=O)NCCCCCCN)[C@H](c3cccc(OCCO)c3)N2C1=O`, for which the composite z-score in experiment [1] is 1.86; in experiment [2], 0.286; in [3] it was 0.367; in experiment [4], 1.01; in experiment [5], 0.382; in [6], -0.0704. The composite z-score was -0.555 in experiment [8] and 1.11 in experiment [9]. Further, the z-score in experiment [7] is 0.266; in experiment [10], -0.352 (inactive).
Turning to `CCOC(=O)C=Cc1cc(F)ccc1O`, the composite z-score in experiment [1] is 0.354; in experiment [2] it was -0.166; in experiment [3], 0.727; in [4], -0.333; in experiment [5], 0.0875; in [6], 0.0013. Moreover, the results for the composite z-score in experiment [8] and in [9] were -0.471 and 0.0203, respectively. Further, the z-score was -1.8 in experiment [7] and 0.701 (inactive) in experiment [10].
Consider `Cc1cccc([C@H]2C[C@H]3C(I)=C[C@@H]2C(=O)[C@]32CO2)c1`, for which the composite z-score in [1] was 0.0509; in [2], -0.479; in experiment [3] it was -0.446; in [4], -0.775; in [5] it was 0.573; in experiment [6], 0.437. Also, the results for the composite z-score in [8] and in experiment [9] were -0.118 and -0.412, respectively. In addition, the values for the z-score in experiment [7] and in experiment [10] were 0.33 and -0.303 (inactive), respectively.
For the compound `COC(=O)C1=CC(CCCO)=CC(c2ccc(CN3CCCC3)cc2)N(Cc2cc3c(cc2Br)OCO3)C=C1C(=O)OC` (stereo not given), the composite z-score in experiment [1] amounted to 0.676; in [2] it was 1.22; in [3], 0.473; in [4], 1.02; in experiment [5], 1.2; in [6], 0.918. Moreover, the composite z-score came to 0.514 in experiment [8] and 1 in [9]. The z-score in experiment [7] is 0.0526; in experiment [10] it was 0.197 (inactive).
For the compound `COCCOC(=O)N1C(=O)[C@@]2(c3ccccc31)[C@H](c1ccccc1OCCO)N1[C@H](c3ccccc3)[C@H](c3ccccc3)OC(=O)[C@H]1[C@@H]2C(N)=O`, the composite z-score in experiment [1] turned out to be 1.93; in experiment [2] it was 1.18; in [3], 0.502; in experiment [4] it was 0.955; in [5], 1.4; in [6], 1.57. In addition, the composite z-score in experiment [8] was found to be 1.01; in experiment [9], 0.64. In addition, the z-score in experiment [7] is -0.206; in [10], 0.0559 (inactive).
For the compound `COCCOC(=O)N1C(=O)[C@@]2(c3ccccc31)[C@H](c1ccccc1OCCO)N1[C@H](c3ccccc3)[C@H](c3ccccc3)OC(=O)[C@H]1[C@@H]2C(=O)N1CCCCCCC1`, the composite z-score in [1] is 0.703; in [2], 1.32; in experiment [3], 3.01; in experiment [4], 0.995; in experiment [5], 1.53; in experiment [6], 1.55. Moreover, the composite z-score in [8] turned out to be 1.71; in [9], 1.63. Further, the z-score is -0.0428 in [7] and -0.507 (inactive) in experiment [10].
